A selection: hits, their analogues and other compounds. The true share with any hit is near 2.4%.
Pol kappa inh – blocks human DNA polymerase kappa activity; purified Pol kappa, fluorescent DNA synthesis assay, 10 min; actives 0.53% (n = 400,000); Potency, µM (highest dose often 107 µM), inactives show at the top dose activity, negative = inhibition, most hits filed as inhibitors; Q9UBT6; also: % is scaled to controls: 0 for no effect and ±100 for the full control effect
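Enzyme at 10 nM met test compounds for 15 min at room temperature. Substrate addition (50 nM final) began the reaction, which was monitored by fluorescence at 0 and 10 min.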
Pol beta inh – inhibitors of human DNA polymerase beta; AID 485314; actives 1.3% (n = 340,000); Potency, µM (top dose mostly 114 µM), without a hit: top-dose activity change, negative = inhibition, usual class: inhibitors; Pol beta primer extension/strand displacement, fluorescence kinetic; also: % is scaled to controls: 0 for no effect and ±100 for the full control effect
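Kinetic readout of DNA synthesis with strand displacement by Pol beta. Compound and 10 nM enzyme sit 15 min at room temperature; 50 nM substrate starts the reaction, read immediately and at 10 min.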
Pol eta inh – inhibitors of human DNA polymerase eta; recombinant Pol eta, fluorescent DNA replication assay; Potency, µM (series often up to 114 µM), for the others: at the top dose activity change, negative = inhibition, actives largely listed as inhibitors; actives 1.2% (n = 390,000); AID 588591; also: % is scaled to controls: 0 for no effect and ±100 for the full control effect
Target sequence (Q9Y253 whole entry, looked up): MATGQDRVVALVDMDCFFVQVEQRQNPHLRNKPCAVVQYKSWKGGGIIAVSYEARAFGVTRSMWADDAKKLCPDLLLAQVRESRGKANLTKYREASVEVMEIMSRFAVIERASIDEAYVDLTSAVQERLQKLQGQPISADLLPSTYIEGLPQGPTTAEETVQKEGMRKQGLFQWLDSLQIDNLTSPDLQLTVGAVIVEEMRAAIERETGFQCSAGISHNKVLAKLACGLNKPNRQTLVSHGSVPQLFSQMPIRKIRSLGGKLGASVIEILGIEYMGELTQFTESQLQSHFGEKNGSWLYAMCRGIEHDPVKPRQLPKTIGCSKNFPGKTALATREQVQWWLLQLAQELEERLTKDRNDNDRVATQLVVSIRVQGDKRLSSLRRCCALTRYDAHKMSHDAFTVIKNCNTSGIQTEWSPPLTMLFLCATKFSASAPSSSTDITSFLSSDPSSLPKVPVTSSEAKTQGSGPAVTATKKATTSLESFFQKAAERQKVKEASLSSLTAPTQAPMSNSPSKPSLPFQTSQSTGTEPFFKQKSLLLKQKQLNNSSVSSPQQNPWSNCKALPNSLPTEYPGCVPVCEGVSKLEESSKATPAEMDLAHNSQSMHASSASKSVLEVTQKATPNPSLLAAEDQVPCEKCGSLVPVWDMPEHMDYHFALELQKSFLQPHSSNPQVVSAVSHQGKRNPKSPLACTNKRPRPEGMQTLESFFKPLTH
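Fluorescent replication assay: 50 nM final substrate added after a 15 min room-temperature compound preincubation with 10 nM enzyme. Signal taken at 0 min and again at 10 min.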
FEN1 inh – blocks human flap endonuclease 1. P39748. Recombinant FEN1 flap cleavage, fluorescence, 15 min. Potency, µM (top dose mostly 114 µM), inactives show at the top dose activity change, negative = inhibition, hits mostly inhibitors. actives 0.35% (n = 390,000); also: % is scaled to controls: 0 for no effect and ±100 for the full control effect; nearly all actives have a fitted effect of over 65% in size
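With each library titrated from low to high concentration, compounds met 10 nM FEN1 for 15 min at room temperature before 50 nM substrate was added; readings at 0 and 15 min fed four-parameter Hill curve fits.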
WRN inhibitor – inhibitors of human WRN helicase | Q14191 | WRN helicase unwinding, fluorescent forked duplex, kinetic | Potency, µM (series often up to 114 µM), without a hit: at the top dose activity change, negative = inhibition, hits mostly inhibitors | actives 0.46% (n = 360,000); also: % is scaled to controls: 0 for no effect and ±100 for the full control effect; nearly all actives have a fitted effect of over 55% in size
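WRN at 20 nM final was preincubated with compound for 15 min at room temperature; reaction started with 100 nM forked duplex oligonucleotide carrying fluorophore and quencher plus 2 mM ATP (final). Unwinding followed kinetically by red fluorescence (ex 525/em 598 nm).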
POLI inh – inhibitors of human DNA polymerase iota. Pol iota fluorescent replication assay, 10 min. Potency, µM (doses to about 115 µM), for inactives: at the top dose activity, negative = inhibition, actives largely listed as inhibitors. actives 1% (n = 390,000)
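Fluorescent replication assay read twice, at 0 min and 10 min after adding 50 nM (final) substrate. Enzyme (10 nM) and compounds were first incubated 15 min at room temperature; enzyme-free buffer wells were negative controls.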
An asterisk follows results filed as active; ! = not active in a repeat; [ ] = remark or other dose. Calls follow the shape of the dose curve; as a rule, active = well fitted curve in the direction sought with a large enough effect; inconclusive = small, poorly fitted or top-dose-only effect, or another doubt; inactive = no such curve, though single readings can be large; an effect the other way counts as inactive or inconclusive. Potency is read from the fitted curve at half-maximal effect.

Results for O=C(O)CC1CCC(=C(Cl)Cl)C1 (configuration not stated) ?
Pol kappa inh: -15.8%; Pol beta inh: inconclusive; Pol eta inh: 50.1µM*; FEN1 inh: -16.5%; WRN inhibitor: -19.4%; POLI inh: inconclusive

What do the screens show for `Cc1ccc(-c2cc(C(=O)NCCc3ccccc3)c3c(-c4ccc(C)cc4)[nH]nc3n2)cc1`?
Pol kappa inh: -6.9%; Pol beta inh: -2.5%; FEN1 inh: 1.2%; POLI inh: -12.9%

Results for COc1ccc(NC(=S)NC(NC(=O)c2ccccc2Cl)C(Cl)(Cl)Cl)c([N+](=O)[O-])c1 (configuration not stated) ?
Pol kappa inh: -15.2%; Pol beta inh: inconclusive; Pol eta inh: -2.8%; FEN1 inh: -22.4%; WRN inhibitor: -10.6%[57.1 µM]; POLI inh: 10.2%

How did COc1cc2c(O)cc(C(=O)O)c(-c3cc(OC)c(OC)c(OC)c3)c2cc1OC do in these assays?
Pol kappa inh: 8.4%; Pol eta inh: 89.1µM*; FEN1 inh: -3.5%; WRN inhibitor: -2.3%[11.6 µM]; POLI inh: inconclusive

What do the screens show for `O=C(NCCc1ccc(Cl)cc1Cl)c1ccc2nc[nH]c2c1`?
Pol kappa inh: -2.4%; Pol beta inh: 33.6%; Pol eta inh: -15.5%; FEN1 inh: 15.3%; WRN inhibitor: 7.5%; POLI inh: 2.8%

How did CN(C)c1ccc(C=c2c3ccccc3n3c2cc(-c2ccccc2)[n+]3C)cc1 do in these assays?
Pol kappa inh: -24.5%; Pol eta inh: inconclusive; FEN1 inh: 8.91µM*; WRN inhibitor: inconclusive; POLI inh: inconclusive

Results for CC(C)(C)c1nnc(N/N=C/c2ccc(Br)cc2)n(N)c1=O ?
Pol kappa inh: -6.9%; Pol beta inh: 2.5%; Pol eta inh: -20.9%; FEN1 inh: 8.5%; WRN inhibitor: -14.5%; POLI inh: 15.0%

What do the screens show for `Cc1sc2nc(CSC(C)C(=O)NC3(C#N)CCCCC3)[nH]c(=O)c2c1C` (configuration not stated)?
Pol kappa inh: -1.7%; Pol eta inh: -15.8%; FEN1 inh: 16.9%; WRN inhibitor: -18.3%; POLI inh: inconclusive

How did O=C(/C=C/c1ccco1)N(Cc1ccc(Cl)cc1)C1CCS(=O)(=O)C1 (configuration not stated) do in these assays?
Pol kappa inh: inconclusive; Pol beta inh: 2.4%; Pol eta inh: inconclusive; FEN1 inh: -2.1%; WRN inhibitor: 13.3%; POLI inh: 39.8µM*

What do the screens show for `Cc1c(C(=O)Nc2ccc(F)cc2)cn2c(nc3ccccc32)c1C#N`?
Pol kappa inh: -12.7%; Pol beta inh: -15.1%; Pol eta inh: -14.7%; FEN1 inh: 8.8%; WRN inhibitor: -1.2%; POLI inh: 2.2%

Results for CC(C)(C)n1ncc2c(=O)n(Cc3c(F)ccc(F)c3Cl)cnc21 ?
Pol kappa inh: -18.2%; FEN1 inh: -7.2%; POLI inh: 7.1%

Results for CCOc1ccc2[nH]c(=O)c(CN(Cc3ccco3)Cc3nnnn3Cc3ccccc3)cc2c1 ?
Pol kappa inh: -12.0%; Pol beta inh: -17.8%; Pol eta inh: -9.0%; FEN1 inh: -5.7%; WRN inhibitor: -18.6%; POLI inh: -15.7%

Results for C=CC[n+]1cccc2cccc(O)c21 ?
Pol kappa inh: 2.9%; FEN1 inh: -0.6%; POLI inh: 12.6µM*

Results for COc1cccc(-c2nnc(NC(=O)Cc3cccs3)s2)c1 ?
Pol kappa inh: -27.2%; Pol beta inh: 20µM*; Pol eta inh: inconclusive; FEN1 inh: 5.7%; WRN inhibitor: -22.1%; POLI inh: -1.1%

Results for Cc1oc2cc(O)ccc2c(=O)c1Oc1ccccc1 ?
Pol kappa inh: -2.8%; Pol beta inh: 6.0%; Pol eta inh: -18.7%; FEN1 inh: 0.1%; WRN inhibitor: 70.8µM*; POLI inh: -11.2%

How did COc1ccc(NC(=O)Cn2cc(C(=O)c3ccccc3)c(=O)c3cc(OC)ccc32)c(OC)c1 do in these assays?
Pol kappa inh: -4.9%; Pol beta inh: 22.5%; Pol eta inh: 4.4%; FEN1 inh: 22.8%; POLI inh: -3.8%

What do the screens show for `COc1ccccc1N1CCN(c2ccc(=O)n(CC(=O)O)n2)CC1`?
Pol kappa inh: -6.5%; Pol beta inh: -7.5%; Pol eta inh: inconclusive; FEN1 inh: -3.6%; POLI inh: 24.8%

How did COc1ccccc1-n1c(SCC(=O)Nc2ccccc2C)nc(O)cc1=O do in these assays?
Pol kappa inh: -19.1%; Pol beta inh: 1.0%; Pol eta inh: -8.7%; FEN1 inh: 8.4%; WRN inhibitor: -13.2%[57.1 µM]; POLI inh: 56.2µM*

How did CCOC(=O)c1sc2nc(-c3ccco3)c3c(c2c1N)CC(C)(C)OC3 do in these assays?
Pol kappa inh: -14.6%; Pol beta inh: 39.8µM*; Pol eta inh: inconclusive; FEN1 inh: 3.0%; WRN inhibitor: inconclusive; POLI inh: -9.5%

What do the screens show for `O=C1Cc2cccc(=O)c(O)c2C(=O)O1`?
Pol eta inh: 8.91µM*; WRN inhibitor: -20.1%

What do the screens show for `O=C(Cc1cccs1)Nc1nnc(-c2ccncc2)s1`?
Pol kappa inh: -11.9%; Pol beta inh: inconclusive; Pol eta inh: -21.0%; FEN1 inh: -11.2%; WRN inhibitor: -14.6%[57.1 µM]; POLI inh: 63.1µM*

How did CCN1C/C(=C/c2ccc(N3CCOCC3)cc2)C(=O)/C(=C/c2ccc(N3CCOCC3)cc2)C1 do in these assays?
Pol kappa inh: inconclusive; Pol beta inh: inconclusive; Pol eta inh: inconclusive; FEN1 inh: 79.4µM*; WRN inhibitor: 79.4µM*; POLI inh: 79.4µM*

What do the screens show for `O=C(Nc1nc(-c2cccs2)cs1)C1CC(=O)N(c2ccc3c(c2)OCCO3)C1` (configuration not stated)?
Pol kappa inh: -10.1%; FEN1 inh: -26.8%; POLI inh: -21.7%

Results for CCCCC/C=C\C/C=C\C/C=C\CC1OC1CCCC(=O)O (configuration not stated) ?
Pol kappa inh: 4.9%[19.4 µM]

How did COC(=O)CCC(=O)OC1(C)C(=O)C2=CN(CC(C)C)C(c3ccc(OC)cc3)=CC2=C(Br)C1=O (configuration not stated) do in these assays?
Pol beta inh: 5.5%

Results for COc1ccccc1-c1nnc2sc(COc3ccc(Cl)cc3Cl)nn12 ?
Pol kappa inh: -24.7%; Pol beta inh: 56.2µM*; Pol eta inh: -10.0%; FEN1 inh: -23.7%; WRN inhibitor: -10.3%; POLI inh: -15.2%

What do the screens show for `O=C(O)CNC(=O)c1ccccc1I`?
Pol kappa inh: 11.5%[60.1 µM]
